Pf Dd2 growth – Plasmodium falciparum Dd2 growth inhibition; P. falciparum Dd2 growth, SYBR Green, 72 h; 4.3% of 120,000 active; AID 1347417; Potency, µM (highest dose often 28.9 µM), inactives show top-dose activity, negative = inhibition, actives largely listed as inhibitors; active = well fitted inhibition curve with a large enough effect;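 note: plate controls were DMSO vehicle for no effect and reference drug for full effect; nearly all actives have a fitted effect of over 65% in size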
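Readout: SYBR Green fluorescence, 485 nm excitation, 535 nm emission, after ~16 h lysis at 37C. Before that, Dd2-infected red cells (2.5% hematocrit) grew 72 h with compound, 29 uM top final concentration.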
* hit, by the source's call; i = inactive; [ ] = remark or other dose. The sample as a whole holds a higher share of hits than the screen did. Potency is the fitted concentration of half-maximal effect.

SMILES	Pf Dd2 growth
COc1ccccc1CNC(=O)c1ccc(-c2nc(CN3CCc4ccccc43)c(C)o2)cc1	10µM*
CCc1noc(-c2cccn3c(CNC(=O)c4ccoc4)nnc23)n1	i
COc1ccc(C2NC(=O)N(CC(=O)NC(C)C)C3=C2C(=O)OC3)cc1 (stereo not given)	-4.0%
Cc1nc2c(c(-c3ccc(O)cc3)n1)CN(Cc1cccnc1)CCC2	-1.2%
Cc1ccc(C)c(S(=O)(=O)N(C)CC2CCOC2)c1 (stereo not given)	i[5.79 µM]
CCc1ccc(CNC(=O)c2ccc3c(c2)c(C)c(C)n3Cc2ccccc2)cc1	24.2%
CCCCCC(=O)Nc1nc2c(s1)C[C@@H]1[C@](C)(CO)[C@H](O)CC[C@@]1(C)[C@@H]2CC(=O)NC1CCCC1	11.2µM*
COc1ccccc1N1CCN(C(=O)c2cc(-c3ccccc3O)on2)CC1	10.3%
N#Cc1cccc(C(=O)Nc2ccc([C@@H](O)[C@H]3COCC(=O)N3Cc3ccc(F)cc3)cc2)c1	-18.1%
CCn1ccc(C(=O)NCC2Cn3cccc3C(=O)N2Cc2ccccc2)n1 (stereo not given)	2.0%
O=C(Cc1cccc(Cl)c1)N1CCC(n2cc(-c3nc(-c4ccccc4)no3)nn2)C1 (stereo not given)	138.4%
COc1ccc(-c2cc(-c3ccncc3)cn3cncc23)cc1	10µM*
Cc1ccc(-n2nc(C)c([C@@H]3C=C[C@@H](NC(=O)c4cccs4)C3)c2C)cc1Cl	11.2µM*
COc1ccccc1C1NC(=O)N(CC2CC2)C2=C1C(=O)OC2 (stereo not given)	-26.2%
CCN(C(=O)c1cc2c(Cl)nc3ccc(C)cc3c2s1)c1cc(OC)ccc1OC	8.91µM*
Cc1ccc(-n2nc(C)c([C@@H]3C=C[C@@H](N)C3)c2C)cc1Cl	i
CCOc1ccc(CC(=O)N2CCC(C3CCNC3)CC2)cc1OCC (stereo not given)	5.2%
COc1ccc(-n2c(-c3ccco3)nc3c(cnn3-c3ccc(Cl)cc3)c2=O)cc1	10µM*
O=C(Nc1ccccc1)N1CC(Oc2cccc(-c3nc(-c4ccccc4)no3)c2)C1	21.6%[5.79 µM]
CCN1CCN(CCNC(=O)CCC[C@H]2NC[C@@H]3C[C@H]2CN(Cc2ccccc2)C3)CC1	-23.2%
Cc1cccc(N2CCN(C(=O)C3CCCN(C(=O)c4cccnc4)CCC(=O)NCC3)CC2)c1 (stereo not given)	5.6%
O=C(c1ccc(Cl)cc1)N1CCc2c(n(Cc3cccnc3)n(-c3ccccc3)c2=O)C1	26.9%
CC(C)(C)n1nnnc1C1CC2(CCOCC2)C(=O)N1Cc1ccco1 (stereo not given)	19.2%
Cc1nc(N2CCCC2)ncc1C(=O)Nc1ccc(OC(F)(F)F)cc1	i
COc1cccc(NC(=O)C2CCCN(c3ncnc4onc(C)c34)C2)c1 (stereo not given)	-19.7%
SMILES	Pf Dd2 growth
Cc1ccc(-c2nnc(C3CN(C(=O)CC(C)C)CC34CCOCC4)o2)cc1 (stereo not given)	-16.8%
CN1CCN(C(CNC(=O)C(=O)Nc2ccc(F)cc2)c2cccnc2)CC1 (stereo not given)	-8.2%
CC(C)C[C@@H](NC(=O)[C@@H]1C[C@@H](NS(=O)(=O)c2cn(C)cn2)CCN1C(=O)COCC(=O)O)C(N)=O	16.0%
CCOC(=O)C1CCN(C(=O)C2CCN(C3=NS(=O)(=O)C(c4ccc(C)c(C)c4)=C3C)CC2)CC1	3.98µM*
CCn1cc(C(=O)NCCCN2CCCC(C)C2)c(=O)c2cc(S(=O)(=O)N(C)C3CCCCC3)ccc21 (stereo not given)	1µM*
CS(=O)(=O)N1CCC(Oc2ccc(C(=O)NCCc3cnccn3)cc2Cl)CC1	-12.4%
Cc1[nH]ncc1CNC(=O)C1CCN(C(=O)c2ncn3c2COC(c2ccc(F)cc2)C3)CC1 (stereo not given)	i
Cn1ccnc1CN1C[C@@H](F)[C@@H](OCc2nc3ccc(F)cc3[nH]2)C1	-6.5%[44.1 µM]
COc1ccc(CC(=O)Nc2sc3c(c2C(=O)Nc2ccc(C)cc2)CCCCC3)cc1	-23.0%
COc1cc(CNC(=O)CC2CCOCC2)cc(OC)c1	-17.8%
CC(C)[S+](=O)([O-])N1CCN(c2ccc(C=O)cc2)C(=O)C1	7.1%
CN1CCCCCC(O)c2cc(C(=O)NCCCc3ccccc3)ccc21 (stereo not given)	-18.3%
COc1ccc(NC(=O)CN2C(=O)NC(c3ccc(Cl)cc3)C3=C2COC3=O)cc1Cl (stereo not given)	-4.7%
CCS(=O)(=O)N1CCC(F)(c2nc(-c3ccccc3)no2)CC1	-18.6%
CCOC(=O)c1c(NC(=O)c2ccc(S(=O)(=O)N(CCOC)CCOC)cc2)sc2c1CC(C)(C)NC2(C)C	10µM*
C[C@]1(CO)[C@H]2Cc3sc(NC(=O)COc4ccccc4)nc3[C@@H](CC(=O)O)[C@]2(C)CC[C@H]1O	-0.6%
COCCn1c(C)cnc1CC1CCCN(C(=O)C2(c3ccc(OC)cc3)CC2)C1 (stereo not given)	-7.8%
COc1ccc(F)c(CN2CCCC(O)(CN3CCC(C(N)=O)CC3)C2=O)c1 (stereo not given)	-9.2%
O=C(NCCCn1cccn1)c1cccnc1N1CC2CC(C1)[C@H]1CCCC(=O)N1C2 (stereo not given in full)	-17.7%
CCCC1=Nc2cc(C(=O)NCc3ccc(OC)cc3)ccc2Sc2ccc(C)cc21	-1.6%
Cc1ccc(Cl)cc1N(C)C(=O)c1cc2c(Cl)nc3ccccc3c2s1	19.6%
CN(C)C[C@H]1O[C@H](Cc2cc(-c3ccc(F)cc3)on2)CC[C@@H]1O	i
